Measurements published in PubChem BioAssay (EPA / NIEHS).
Several values for one entry are separate records, joined by “and”; a condition that tells them apart may be missing. Identical values can stand only once. Where a structure was tested more than once in an assay, its records may differ in their call. Activity calls are given as the source filed them. How the source made its calls: active means hit-call score of the fitted dose curve at least 0.9, where 1 is the maximum; inactive means score below 0.9.

Tests used:
[1] = read-out: Collagen I, COL1A1 (gene 1277); experiment: BSK_hDFCGF_CollagenI: BioMAP Diversity Plus: hDFCGF Assay for Collagen I Biomarker Activity (AID 2284250); conditions: primary human foreskin fibroblasts
Procedure, shortened: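 Collagen I quantified by ELISA 24 h after chemical dosing of human dermal fibroblast primary cells, with parallel SRB staining (0.1%, TCA-fixed, 560 nm) for overt cytotoxicity.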

[2] = read-out: Interferon-inducible T-cell alpha chemoattractant (ITAC), CXCL11 (gene 6373); experiment: BSK_hDFCGF_ITAC: BioMAP Diversity Plus: hDFCGF Assay for Interferon-inducible T-cell alpha chemoattractant (ITAC) Biomarker Activity (AID 2284251); conditions: primary human foreskin fibroblasts
Procedure, shortened: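 Chemical dosing of primary human foreskin fibroblast cultures preceded ELISA measurement of I-TAC at 24 h. Response was analysed in the positive direction using DMSO as baseline, while parallel SRB staining measured cytotoxicity.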

[3] = read-out: Plasminogen activator inhibitor-1 (PAI1), SERPINE1 (gene 5054); experiment: BSK_KF3CT_PAI1: BioMAP Diversity Plus: KF3CT Assay for Plasminogen activator inhibitor-1 (PAI1) Biomarker Activity (AID 2284252); conditions: primary human keratinocytes with fibroblasts
Procedure, shortened: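 PAI-1 levels quantified by ELISA after 24 h compound exposure of primary human skin keratinocytes co-cultured with fibroblasts. Activity is the gain relative to DMSO; cytotoxicity tracked in parallel cultures via SRB staining.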

[4] = read-out: Monocyte Chemoattractant Protein-1 (MCP1), CCL2 (gene 6347); experiment: BSK_IMphg_MCP1: BioMAP Diversity Plus: IMphg Assay for Monocyte Chemoattractant Protein-1 (MCP1) Biomarker Activity (AID 2284253); conditions: primary human endothelial cells with macrophages
Procedure, shortened: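 ELISA readout of MCP-1 at 24 hours in IMphg co-cultures of venular endothelial cells and macrophages, normalised to DMSO; parallel cultures stained with sulforhodamine B for overt cytotoxicity.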

[5] = read-out: Interleukin-8 (IL8), CXCL8 (gene 3576); experiment: BSK_KF3CT_IL8: BioMAP Diversity Plus: KF3CT Assay for Interleukin-8 (IL8) Biomarker Activity (AID 2284254); conditions: primary human keratinocytes with fibroblasts
Procedure, shortened: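 Using parallel SRB-stained cultures to flag overt toxicity, the study quantified IL-8 by ELISA in human keratinocyte–foreskin fibroblast co-cultures 24 h after dosing, with DMSO as negative control and baseline.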

[6] = read-out: Macrophage Inflammatory Protein-1 Alpha (MIP1a), CCL3 (gene 6348); experiment: BSK_IMphg_MIP1a: BioMAP Diversity Plus: IMphg Assay for Macrophage Inflammatory Protein-1 Alpha (MIP1a) Biomarker Activity (AID 2284255); conditions: primary human endothelial cells with macrophages
Procedure, shortened: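 MIP-1a protein levels were quantified by ELISA after 24 h treatment of human endothelial cell–macrophage co-cultures, compared with DMSO. Parallel cultures were fixed with TCA and stained with 0.1% SRB to gauge overt cytotoxicity.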

[7] = read-out: Plasminogen activator inhibitor-1 (PAI1), SERPINE1 (gene 5054); experiment: BSK_MyoF_PAI1: BioMAP Diversity Plus: MyoF Assay for Plasminogen activator inhibitor-1 (PAI1) Biomarker Activity (AID 2284256); conditions: primary human lung fibroblasts
Procedure, shortened: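 In this multiplexed primary-cell system, fibroblasts from human lung received compound for 24 h before ELISA detection of PAI-1; overt toxicity was checked by SRB (0.1%, TCA-fixed, 560 nm) in parallel wells.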

CD69, CD69 (gene 969) = experiment: BSK_IMphg_CD69: BioMAP Diversity Plus: IMphg Assay for CD69 Biomarker Activity (AID 2284257); conditions: primary human endothelial cells with macrophages
Procedure, shortened: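 Readout is ELISA for CD69 in primary human venular endothelial cell/macrophage co-culture, taken at 24 h post-dosing. SRB staining of parallel cultures gauged overt cytotoxicity; signal increase versus DMSO defined activity.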

[8] = read-out: Eotaxin 3, CCL26 (gene 10344); experiment: BSK_BF4T_Eotaxin3: BioMAP Diversity Plus: BF4T Assay for Eotaxin 3 Biomarker Activity (AID 2284258); conditions: primary human bronchial epithelial cells with fibroblasts
Procedure, shortened: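 ELISA measurement of Eotaxin-3 after 24 h chemical exposure in a bronchial epithelial/dermal fibroblast co-culture, with DMSO as baseline. Parallel SRB staining (0.1% SRB after 10% TCA fixation, 560 nm) flagged overt cytotoxicity.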

[9] = read-out: Monocyte Chemoattractant Protein-1 (MCP1), CCL2 (gene 6347); experiment: BSK_BF4T_MCP1: BioMAP Diversity Plus: BF4T Assay for Monocyte Chemoattractant Protein-1 (MCP1) Biomarker Activity (AID 2284259); conditions: primary human bronchial epithelial cells with fibroblasts
Procedure, shortened: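 MCP-1 ELISA readout taken 24 h after dosing in the BF4T system (bronchial epithelial cells plus dermal fibroblasts). Parallel SRB total-protein staining flagged cytotoxicity; DMSO served as baseline, positive fitting direction.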

Measured: AC50

FC(F)(F)C(F)(F)C(F)(F)C(F)(F)C(F)(F)C(F)(F)C(F)(F)C(F)(F)CCS
inactive: all assays above

C=CC(=O)OCC(F)(F)C(F)(F)C(F)(F)C(F)(F)C(F)(F)C(F)(F)C(F)(F)F
not listed: [2]
inactive: all other assays above

CCCCCCOC(=O)c1ccccc1O
inactive: [3] | [5]
active: [1] 18.7 µM and 10.1 µM | [3] 17.4 µM

O=P(O)(O)OCCC(F)(F)C(F)(F)C(F)(F)C(F)(F)C(F)(F)C(F)(F)F
inactive: [1] | [2] | [3] | [4] | [5] | [6] | [7] | [8] | [9]
active: [2] 5.83 µM

CCCCC(CC)COP(=O)(O)OCC(CC)CCCC (stereo not drawn)
inactive: [1] | [5]
active: [1] 20 µM | [3] 31.1 µM and 26.6 µM

FC(F)(F)C(F)(F)C(F)(F)C(F)(F)C(F)(F)C(F)(F)C(F)(F)Br
not listed: [2]
inactive: all other assays above

CC(C)(C)C(=O)CC(=O)C(F)(F)C(F)(F)C(F)(F)F
inactive: [1] | [3] | [4] | [5] | [6] | [7] | [8] | [9]
active: [6] 44.2 µM | [9] 49.9 µM

O=C(O)C(F)(F)C(F)(F)C(F)(F)C(F)(F)C(F)(F)C(F)(F)C(F)(F)C(F)(F)C(F)(F)C(F)F
active: [2] 12.8 µM and 5.95 µM | [3] 19.3 µM and 13.8 µM | [4] 49.5 µM and 48.9 µM | [7] 23.6 µM | [8] 5.95 µM | [9] 13.3 µM and 3.36 µM
inactive: [1] | [5] | [6] | [7] | [8]

O=S(=O)(OCC(F)F)C(F)(F)F
inactive: [1] | [3] | [4] | [5] | [6] | [7] | CD69, CD69 (gene 969) | [8] | [9]
active: [3] 0.324 µM

FC(F)(F)C(F)(F)C(F)(F)C(F)(F)C(F)(F)CCI
active: [8] 38.6 µM
inactive: [1] | [3] | [4] | [5] | [6] | [7] | [8] | [9]

C=C(C)C(=O)OCC(F)(F)C(F)(F)C(F)(F)C(F)(F)C(F)(F)C(F)(F)C(F)(F)F
not listed: [2] | CD69, CD69 (gene 969)
inactive: all other assays above

FC(F)(F)C(F)(F)C(F)(F)N(C(F)(F)C(F)(F)C(F)(F)F)C(F)(F)C(F)(F)C(F)(F)F
not listed: [2] | CD69, CD69 (gene 969)
inactive: all other assays above

Oc1ccc(Nc2ccccc2)cc1
active: [7] 7.66 µM

FC(F)(F)C(F)(F)C(F)(F)CI
not listed: [2] | CD69, CD69 (gene 969)
inactive: all other assays above

O=S(=O)(O)C(F)(F)C(F)(F)C(F)(F)C(F)(F)C(F)(F)C(F)(F)C(F)(F)F
not listed: [2] | CD69, CD69 (gene 969)
inactive: all other assays above

Nc1ccc([N+](=O)[O-])cc1O
inactive: [7]

CCO[Si](CCC(F)(F)C(F)(F)C(F)(F)C(F)(F)C(F)(F)C(F)(F)F)(OCC)OCC
not listed: [2] | CD69, CD69 (gene 969)
inactive: all other assays above
